The values below come from PubChem BioAssay AID504332 (National Center for Advancing Translational Sciences (NCATS), 2011).

The structures appear in SMILES notation. Hit rate of the full screen: of about 350,000 compounds, about 31,000 (8.9%) were called active. A call without a number means that no potency is given here. Roughly 15% stayed inconclusive and do not appear here. This excerpt belongs to a sample that is enriched for actives. Unmarked numbers belong to inactive results. The call rests on the fitted dose curve; in most records, active means well fitted inhibition curve with a large enough effect; inconclusive means small, poorly fitted or top-dose-only effect; inactive means no such curve, though single readings can be large or run the other way.
Potency means the concentration at half of the fitted maximal effect.

Sequence of Histone-lysine N-methyltransferase EHMT2 (Homo sapiens) (Q96KQ7 913-1193 limits assumed): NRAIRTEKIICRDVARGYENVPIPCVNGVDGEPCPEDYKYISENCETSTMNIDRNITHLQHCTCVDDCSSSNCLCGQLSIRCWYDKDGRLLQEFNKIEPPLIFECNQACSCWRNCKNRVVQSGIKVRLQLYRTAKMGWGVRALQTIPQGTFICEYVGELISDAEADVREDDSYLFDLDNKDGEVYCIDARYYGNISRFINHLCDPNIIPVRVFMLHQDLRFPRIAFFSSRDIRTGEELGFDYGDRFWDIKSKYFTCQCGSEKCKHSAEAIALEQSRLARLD

This test addresses Histone-lysine N-methyltransferase EHMT2 (Homo sapiens) (UniProt Q96KQ7). Put plainly: qHTS Assay for Inhibitors of Histone Lysine Methyltransferase G9a. Further: nearly all actives have a fitted effect of over 75% in size. The note with it: G9a H3K9 monomethylation, AlphaScreen, 2 h; series mostly up to 59 µM. A digest of the protocol:
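Methyltransferase reactions run at room temperature for 2 h (20 nM enzyme, 500 nM biotin-H3K9 peptide, 20 uM SAM) after a 15 min compound preincubation; product detected by AlphaScreen beads and anti-H3K9me1 antibody.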
(In qHTS, concentration-response curves come from the screen itself.)
Regarding `CC(OC(=O)CNC(=O)c1cccc(F)c1)C(=O)NC1CCCCC1C` (stereo unspecified), the Potency result is “inactive”.
On the same count and under the same terms, to `CCn1cc2nc(SCc3cccc(F)c3)n(CCc3ccccc3)c(=O)c2n1` belongs “inactive”; to `COc1ccc(NC(=O)C2CCN(S(=O)(=O)c3ccc4[nH]c(=O)oc4c3)CC2)c(OC)c1`, “inactive”; to `O=C(Nc1nc(-c2ccncc2)cs1)C1COc2ccccc2O1` (stereo unspecified), 2.24 µM (active).
The same measure, in the same setting: to `Cc1cccc(N2C(=O)SC(SC(=Nc3ccccc3)Nc3ccccc3)C2=O)c1` (stereo unspecified) belongs 3.55 µM (active); to `CCOc1ccccc1C(=O)Nc1ccc(S(=O)(=O)N2CCCCC2c2cccnc2)cc1` (stereo unspecified), “inactive”; to `Cc1ccc(C(=O)OCC(=O)NCc2cc(C)c(O)c(C)c2)cc1S(=O)(=O)N1CCCCC1`, “inactive”.
Still for that read-out and setting: to `COc1ccc([N+](=O)[O-])cc1NC(=O)C(C)OC(=O)C1c2ccccc2Oc2ccccc21` (stereo unspecified) belongs “inactive”.
Take `Cc1ccc(NC(=O)CCNC(=O)c2ccc([N+](=O)[O-])cc2)cc1S(=O)(=O)N1CCOCC1`: the activity, negative = inhibition was -13.1% [at 12.7 µM].
In the case of `CCCn1c(N)c(N(CCOC)C(=O)C2CCCC2)c(=O)[nH]c1=O`, the activity, negative = inhibition was 15% [at 2.33 µM].
Regarding `O=S(=O)(N1CCOCC1)N1CCN(c2ccccc2F)CC1`, the Potency result was “inactive”.
On the same count and under the same terms, to `COc1ccc(CCNCc2c(C(=O)O)c(C)n(Cc3cccc(C)c3)c2C)cc1OC` belongs “inactive”; to `COc1ccc(N2CCN(S(=O)(=O)c3cc4c5c(c3)C(C)C(=O)N5CCC4)CC2)cc1` (stereo unspecified), 44.7 µM (active); to `O=c1[nH]c2cc(Br)ccc2n2cccc12`, “inactive”.
Still for that read-out and setting: to `CC(=O)Nc1ccc(NC(=O)CSc2nnc(COc3ccccc3C)n2CC2CCCO2)cc1` (stereo unspecified) belongs “inactive”; to `COCCCn1c(SCC(=O)NC2CCCC2)nnc1-c1ccccc1`, “inactive”; to `O=C(Cc1ccccc1)N1CCN(S(=O)(=O)c2ccc([N+](=O)[O-])cc2)CC1`, “inactive”.
Same read-out and setting: to `CCc1sc(C(=O)N2CCN(CC(=O)Nc3cccc(F)c3)CC2)cc1C` belongs “inactive”; to `COc1ccc(-c2nc(CS(=O)CC(=O)N3CCc4ccccc4C3)c(C)o2)cc1` (stereo unspecified), 28.2 µM (active); to `Cc1cccc(-n2c(=O)c3c(c4cc(C)ccc4n3C)n(CC(=O)Nc3ccccc3Cl)c2=O)c1`, “inactive”.
As to `COc1ccc(OCC(O)CNC(=O)Nc2ccc(Cl)cc2)cc1` (stereo unspecified), the activity, negative = inhibition was -15.8% [at 102 µM].
`Nc1nc(-c2ccccc2)cc(-c2ccccc2)n1`: the Potency result was “inactive”.
`CCN1CCN(C(=O)CSc2ccc(C)cc2)CC1`: the activity, negative = inhibition was 8.84% [at 102 µM].
As to `C/C(=N\NC(=O)CC(C)C)c1c(C(F)(F)F)[nH]n(-c2nc3ccccc3s2)c1=O`, the Potency entry is “inactive”.
As for `COc1ccc(/C=C2\SC(=O)N(CCC(=O)NC3CCS(=O)(=O)C3)C2=O)cc1` (stereo unspecified), the activity, negative = inhibition is 10.4% [at 102 µM].
Consider `CCCCC(=O)Nc1ccc(C(=O)NCCCn2ccnc2)cc1`, for which the Potency is 12.6 µM (active).
`COc1cccc(C2Nc3cccc4cccc(c34)N2)c1`: the Potency is 20 µM (active).
Same read-out and setting: to `COCCOC(=O)C1=C(C)NC(=O)NC1c1ccc(Cl)cc1` (stereo unspecified) belongs “inactive”.
Turning to `COc1ccc(N=Nc2ccc(O)c(P(=O)(c3ccccc3)c3ccccc3)c2)cc1`, the activity, negative = inhibition was 4.01% [at 102 µM].
As for `O=S(=O)(N/N=C\c1cccn1-c1ccccc1)c1ccc2ccccc2c1`, the Potency is 31.6 µM (active).
The same measure, in the same setting: to `O=C(NC(=S)Nc1ccc(S(=O)(=O)N2CCOCC2)cc1)c1ccccc1[N+](=O)[O-]` belongs 39.8 µM (active); to `O=S(=O)(NCCc1ccncc1)c1ccccc1`, “inactive”.
As to `CC1=C(C(=O)OCC2CCCCC2)C(c2c(F)cccc2Cl)CC(=O)N1` (stereo unspecified), the Potency result is “inactive”.
With `O=C(CCn1ccc2cc(S(=O)(=O)N3CCCC3)ccc21)NCc1cccc(Cl)c1`, the Potency result was “inactive”.
For `CCOC(=O)c1c(C)[nH]c(C(=O)OCC(=O)c2ccc(OC)cc2OC)c1C`, the activity, negative = inhibition is 4.02% [at 0.501 µM].
On the same count and under the same terms, to `COc1ccc([C@@H]2[C@@H]3C(=O)N(C(C)(C)C)C(=O)[C@@H]3[C@]3(Cc4ccccc4)C(=O)N(c4cccc(Br)c4)C(=O)N23)cc1` belongs -84.6% [at 2.33 µM].
Consider `COCCNCCOCCOc1cccc(OC)c1`, for which the Potency entry was “inactive”.
Still for that read-out and setting: to `CCOC(=O)CN1C(C(=O)c2ccccc2)=C(OC(=O)C(C)(C)C)c2ccccc2S1(=O)=O` belongs “inactive”; to `CCOc1ccc(S(=O)(=O)Nc2ccc(C(=O)NCCCN3CCCC3=O)cc2)cc1`, “inactive”; to `O=C(CSc1nnc(-c2cccnc2)n1Cc1ccco1)c1ccc(Cl)c(Cl)c1`, 50.1 µM (active).
On the same count and under the same terms, to `NC(=O)c1c(Nc2nc3c(F)cccc3s2)sc2c1CCCC2` belongs 2.82 µM (active).
On the same count and under the same terms, to `O=C(NC1CC(=O)N(c2ccc(F)cc2)C1)c1cccs1` (stereo unspecified) belongs “inactive”.
On to `Cc1ccc(CC2CC(=O)N(c3ccc4c(c3)OCCO4)C2=O)cc1` (stereo unspecified), for which the Potency entry was “inactive”.
The same measure, in the same setting: to `CCc1ccc(NC(=O)CCNS(=O)(=O)c2cccs2)cc1` belongs “inactive”; to `COc1cccc(NCCC(=O)c2cccc([N+](=O)[O-])c2)c1`, 35.5 µM (active).
Turning to `Cc1ccc(OCC(=O)Nc2ccccc2C(=O)NC2CC2)cc1C`, the Potency result is “inactive”.
For the compound `O=C(CNC(=O)COc1ccccc1)NCCc1ccccn1`, the Potency entry is “inactive”.
`c1ccc(-c2noc(-c3cccs3)n2)nc1`: the Potency result was “inactive”.
The same measure, in the same setting: to `Cc1ccc(CSc2nc3ccsc3c(=O)n2CCC(C)C)cc1` belongs “inactive”.
For `COc1ccc(C(=O)N(Cc2ccc(N(C)C)cc2)C2CCS(=O)(=O)C2)cc1` (stereo unspecified), the Potency entry is “inactive”.
`O=C(Nc1cccc(Cl)c1)OCc1ccccn1`: the activity, negative = inhibition is -10.1% [at 102 µM].
In the case of `CCc1ccc(C2CC(=O)c3c([nH]c(C(=O)OCc4ccc(C)cc4)c3C)C2)cc1` (stereo unspecified), the Potency result is “inactive”.
On the same count and under the same terms, to `CCCCOc1ccc(C(=O)Nc2cccc(-c3nc4ccccc4o3)c2C)cc1` belongs “inactive”.
`CCOc1ccc(CCNC(=O)CSc2cc(=O)n(C)c3ccc(Cl)cc23)cc1OCC`: the Potency entry was “inactive”.
The same measure, in the same setting: to `COc1ccc(OCC(=O)NNC(=O)c2cccc(C)c2)cc1` belongs “inactive”; to `O=C(CC(n1cncn1)C(Cl)(Cl)Cl)c1ccc([N+](=O)[O-])cc1` (stereo unspecified), 10 µM (active); to `O=C(COc1ccccc1F)OCc1cc(=O)n2nc(C3CCCCC3)sc2n1`, “inactive”.
Still for that read-out and setting: to `CSCCC(NC(=O)COc1ccccc1)C(=O)OCCOc1ccc(F)cc1` (stereo unspecified) belongs “inactive”.
For the compound `C=CCNC(=S)NNC(=O)c1ccc(Br)o1`, the Potency entry was “inactive”.
Still for that read-out and setting: to `O=C(CSc1nc2ccccc2s1)Nc1ccc(C(=O)O)cc1` belongs “inactive”; to `CCCCc1nn2c(=O)cc(COC(=O)c3ccccc3NC(=O)C(C)(C)C)nc2s1`, “inactive”; to `CCOc1cccc2cc(C(=O)OCC(=O)Nc3c(C)cccc3CC)c(=O)oc12`, 44.7 µM (active).
`Cc1nnc(SCC(=O)N2CCc3ccccc32)n1-c1ccccc1`: the Potency entry was “inactive”.
Still for that read-out and setting: to `COC(=O)c1cn(C)c2ccc(S(=O)(=O)N3CC(C)CC(C)C3)cc2c1=O` (stereo unspecified) belongs 56.2 µM (active); to `CN1CCN(C(c2cc3cc4c(cc3[nH]c2=O)OCCO4)c2nnnn2C2CCCC2)CC1` (stereo unspecified), “inactive”.
Still for that read-out and setting: to `O=C(Cc1ccc(-c2ccccc2)cc1)NC(c1ccccc1)c1ccccc1` belongs 7.08 µM (active); to `O=C1CC(c2ccc(F)cc2F)c2cc3c(cc2N1)OCO3` (stereo unspecified), “inactive”.
For `Cc1ccc(Cl)cc1N1CCN(C(=O)c2cn(C)c3ccc(S(=O)(=O)N(C)C4CCCCC4)cc3c2=O)CC1`, the Potency result is “inactive”.
Turning to `Fc1ccc(CSc2nc(NCc3ccccc3)c3ccccc3n2)cc1`, the Potency entry is “inactive”.
Take `CCCCCCn1c(CN2CCCC(C)C2)nc2c1c(=O)n(C)c(=O)n2C` (stereo unspecified): the Potency result is “inactive”.
The same measure, in the same setting: to `CCn1cc(C(=O)NCCCN2CCCCCC2)c(=O)c2cc(S(=O)(=O)N3CCc4ccccc4C3)ccc21` belongs 31.6 µM (active); to `Cc1cc(S(=O)(=O)NC2CCCC2)ccc1-n1cnnn1`, “inactive”; to `CC(=O)c1nn(-c2ccc(OC(F)(F)F)cc2)nc1Nc1ccccc1`, “inactive”.
Same read-out and setting: to `Cc1cc(-c2n[nH]c(=S)n2/N=C/C(Br)=C/c2ccccc2)n[nH]1` belongs 6.31 µM (active).
For `CCC(C)(C)NC(=O)C(c1ccc(OC)cc1)N(C(=O)CCC(=O)Nc1cc(C)on1)c1ccc(OC)cc1OC` (stereo unspecified), the Potency result is “inactive”.
The same measure, in the same setting: to `Clc1cccc(-n2ncc3c(NCCc4ccccc4)ncnc32)c1` belongs “inactive”; to `Cc1ccc(C)c(NS(=O)(=O)c2ccc(OCC(=O)NCc3cccnc3)cc2)c1`, “inactive”; to `Cc1ccc(OCCC(=O)OCC(=O)N2c3ccccc3NC(=O)C2(C)C)cc1`, “inactive”.
On the same count and under the same terms, to `CCS(=O)(=O)Nc1cc(C(=O)OC)ccc1C(=O)OC` belongs 2.82 µM (active); to `COc1cn(CC(=O)Nc2cccc(C)c2C)c(CN2CCCCC2)cc1=O`, “inactive”.
The same measure, in the same setting: to `COC(=O)c1ccc(NCC(=O)N2CCCCCC2)cc1` belongs “inactive”; to `O=S(=O)(c1ccc2nc(NCc3ccccc3Cl)ccc2c1)N1CCCCC1`, 7.94 µM (active).
For `COc1ccc(Nc2cc(C(=O)NCCCN(C)c3ccccc3)c3ccccc3n2)c(OC)c1`, the Potency is 7.94 µM (active).
Same read-out and setting: to `CC(C)CN(C(=O)c1ccc2c(c1)OCO2)C1CCS(=O)(=O)C1` (stereo unspecified) belongs “inactive”; to `O=C(NCc1ccccc1)C1CCN(S(=O)(=O)c2ccc3[nH]c(=O)ccc3c2)CC1`, “inactive”; to `CCN(C(=O)CSc1nnnn1-c1ccccc1OC)C1CCS(=O)(=O)C1` (stereo unspecified), “inactive”.
For the compound `Cc1cccc(N2C(=O)CC(SC(N)=Nc3ccccc3)C2=O)c1` (stereo unspecified), the activity, negative = inhibition is -5.18% [at 102 µM].
With `CCOC(=O)c1ccc(CSc2nnc3cc(C)c4ccccc4n23)cc1`, the Potency result is “inactive”.
The same measure, in the same setting: to `CN(Cc1ccccc1)Cc1ccccc1F` belongs 8.91 µM (active).
The same measure, in the same setting: to `CCS(=O)(=O)N1Cc2ccccc2CC1C(=O)Nc1ccc(OC)cc1OC` (stereo unspecified) belongs “inactive”.
Same read-out and setting: to `Cc1ccc(S(=O)(=O)NCCC(=O)NNC(=O)C2COc3ccccc3O2)cc1` (stereo unspecified) belongs “inactive”; to `CCC(=O)Nc1ccc(C)cc1-c1nc2ccccc2n(Cc2ccccc2)c1=O`, “inactive”; to `O=C(Nc1cc2c3c(c1)CC(=O)N3CCC2)c1ccccc1F`, “inactive”.
With `COc1ccccc1-n1nnnc1SCC(=O)NC(=O)Cc1ccccc1`, the activity, negative = inhibition was 17.7% [at 2.33 µM].
The same measure, in the same setting: to `COc1ccc(C(=O)Nc2ccc(CN3CCOCC3)cc2)cc1` belongs 39.7% [at 12.7 µM].
For `CN(C)c1ccc(-c2nnc(-c3cccnc3)o2)cc1`, the Potency result was “inactive”.
